MCF10A rereplic – DNA re-replication induction in MCF 10a cells. MCF 10A DNA re-replication, Hoechst nuclear intensity, 48 h. Potency, µM (highest dose often 46.1 µM), for inactives: at the highest dose activity, positive = re-replication, hits mostly activators. 350,000 tested, 2.9% active; further: potency means the concentration at half of the fitted maximal effect; % of control where 0% means no effect; nearly all actives have a fitted effect of over 50% in size
DT40 TDP1 CPT – DT40-hTDP1 cell growth loss with CPT. AID 686979. chicken DT40 Tdp1-/-;hTDP1 cells + 20 nM CPT, ATP luminescence, 48 h. 420,000 tested, 12% active. Potency, µM (series often up to 46.2 µM), for the others: top-dose activity change, negative = growth inhibition, actives largely listed as inhibitors; further: potency means the concentration at half of the fitted maximal effect; on the % scale 0 is the no-effect control and ±100 the full control effect; nearly all actives have a fitted effect of over 55% in size
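Chicken DT40 Tdp1-/- cells stably complemented with human TDP1 were seeded at 400 cells/well in medium containing 20 nM camptothecin, exposed to pin-transferred compounds, and grown at 37 °C for at least 48 hr. Viability was read as ATP luminescence.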
TDP1 cell noCPT – qHTS for Inhibitors of human tyrosyl-DNA phosphodiesterase 1 (TDP1): qHTS in cells in absence of CPT. 420,000 tested, 15% active. DT40 Tdp1-/- hTDP1 cells, no CPT, ATP luminescence, 48 h. Potency, µM (doses to about 46.2 µM), inactives show at the highest dose activity change, negative = growth inhibition, most hits filed as inhibitors; further: potency means the concentration at half of the fitted maximal effect; on the % scale 0 is the no-effect control and ±100 the full control effect; nearly all actives have a fitted effect of over 55% in size
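A cellular qHTS used chicken DT40 cells lacking endogenous Tdp1 but carrying stably transfected human TDP1. Compounds were applied without camptothecin, and cell growth kinetics were judged by ATP-dependent luminescence after ≥48 hr.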
BCR signal inh – blocks chronic active B-cell receptor signaling | Potency, µM (titrated, usually from 46.1 µM), for the others: top-dose activity change, negative = inhibition, most hits filed as inhibitors | ABC-DLBCL IkBa-CBG/CBR reporter, luminescence ratio, 4 h | 340,000 tested, 0.05% active; active means well fitted inhibition curve with a large enough effect in the signal ratio, with a control signal flat, not every such curve was filed as active; inconclusive means small, poorly fitted or top-dose-only effect, or effect the other way, or a change in a side signal; the % refers to the signal ratio;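 further: potency means the concentration at half of the fitted maximal effect; plate controls were basal doxycycline-induced cells for no effect and cells given 10 µM MG132 for full effect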
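TMD8 human ABC-DLBCL cells with doxycycline-inducible IκBα–green luciferase fusion and unfused red luciferase, in 0.5% FBS medium; compounds up to 46 uM, 4 h at 37C. Green/red luminescence ratio, filter-overlap corrected, fitted to concentration-response curves.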
IL-1B inflam inh – inflammasome signaling inhibition, IL-1 beta readout. THP-1 LPS/ATP IL-1B secretion, AlphaLISA, 16 h; stronger effect = lower value. activity change, % at 57.5 µM. 360,000 tested, 4.7% active. AID 743279; in the data active means activity change below about -50%; inconclusive means mostly about -30% to -49%; further: on the % scale 0 is the no-effect control and ±100 the full control effect
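THP-1 cells pretreated 1 hr with compounds (up to 57.5 uM final), then stimulated with LPS (250 ng/mL final) plus ATP (1.25 mM final); secreted IL-1B measured by AlphaLISA after 16 hr, decreased signal indicating inhibition.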
SW480 rerep – induces DNA re-replication in SW480 colon adenocarcinoma cells; SW480 DNA re-replication, Hoechst DNA content imaging, 48 h; Potency, µM (series often up to 46.1 µM), for the others: top-dose re-replication activation, usual class: activators; 340,000 tested, 1.8% active; further: potency means the concentration at half of the fitted maximal effect; % of control where 0% means no effect; nearly all actives have a fitted effect of over 55% in size
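Per well, 250 cells were exposed to pinned compound for 48 hr. Nuclear DNA was visualised with Hoechst (40 min, 37 C) and total object intensity recorded by fluorescence scanning.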
* = called active by the depositor; ? = inconclusive; / = not tested or not shown; [ ] = another dose, or the depositor's remark. An excerpt weighted towards active compounds, which were near 19% of everything screened. Unless noted, the call rests on the fitted dose curve; in most records, active means well fitted curve in the direction sought with a large enough effect; inconclusive means small, poorly fitted or top-dose-only effect, or another doubt; inactive means no such curve, though single readings can be large; an effect the other way counts as inactive or inconclusive.

SMILES | MCF10A rereplic | DT40 TDP1 CPT | TDP1 cell noCPT | BCR signal inh | IL-1B inflam inh | SW480 rerep
O=C(O)c1ccccc1NC(=O)C1CCN(S(=O)(=O)c2cccc3nsnc23)CC1 | -1.3% | -20.3% | 16.4µM* | 0.7% | 9.7 | ?
Cc1ccc2[nH]c(O)c(N=NC(=O)c3ccc(NS(=O)(=O)c4cccs4)cc3)c2c1 | -2.1% | 14.6µM* | ? | ? | 18.1 | -0.4%
COc1ccc(Cc2nnc(SCC(=O)c3ccccc3)o2)cc1 | ? | ? | ? | -0.8% | 12.6 | 1.9%
CCOC(=O)N1CCC(NC(=O)c2cc(S(=O)(=O)N(CC)CC)ccc2F)CC1 | -12.6% | -20.2% | -23.7% | -3.7% | -17.0 | 0.731µM*
O=C(CN(c1cccc([N+](=O)[O-])c1)S(=O)(=O)c1ccccc1)N1CCCCC1 | -0.9% | 0.5% | 10.2% | 5.7% | -13.5 | -0.5%
CCOC(=O)c1ccc(N2C(=O)c3n[nH]c(-c4cccs4)c3C2c2ccc(CC)cc2)cc1 (centres undefined) | / | 14.6µM* | 11.6µM* | / | / | /
CC(C)OC(=O)/C(=C/c1ccco1)c1ccccc1 | -15.3% | -0.3% | -25.2% | 12.8% | / | ?
CCOC(=O)c1ccc(-c2ccc(/C=N/NC(=O)c3cncc(Br)c3)o2)cc1 | 6.6% | ? | 23.1µM* | -2.9% | 10.7 | -6.6%
CS(=O)(=O)N(Cc1ccccc1Cl)c1ccc(C(=O)NCc2ccccn2)cc1 | -1.2% | -17.3% | ? | 0.5% | 9.3 | ?
COc1ccc(Oc2nc3c(c(=O)n(C)c(=O)n3C)n2Cc2ccccc2)cc1 | 1.4% | ? | -28.6% | -11.5% | 38.3 | -6.3%
O=C(O)c1ccc(-c2ccc(/C=C3\NC(=O)N(Cc4ccc(Cl)cc4)C3=O)o2)cc1 | 2.06µM* | ? | -22.8% | ? | -11.8 | 10.3µM*
CC(C)(C)c1ccc(C(=O)N/N=C/c2ccccn2)cc1 | ? | 9.2µM* | 5.8µM* | ? | 161.0 | 6.4%
COc1cc(/C=C2\SC(=Nc3ccccc3)N(CCc3c[nH]c4ccccc34)C2=O)ccc1OC(C)C(=O)O (centres undefined) | ? | ? | ? | ? | ? | -4.9%
Cn1nnc2c(N3CCN(c4cccc(Cl)c4)CC3)ncnc21 | / | ? | 4.11µM* | -10.6% | / | /
COc1ccc(C(=O)c2c(C(F)(F)F)oc3c2C(=O)c2ccccc2C3=O)cc1 | 4.11µM* | 4.61µM* | 7.31µM* | 17.8% | ? | 5.17µM*
CCc1ccc(NC(=O)C2CCCN(c3nn4cc(-c5ccc(OC)cc5)nc4s3)C2)cc1 (centres undefined) | / | ? | 13µM* | / | / | /
COCCNC(=O)C1(C)CCCN(Cc2ccc(Oc3ccccc3)cc2)C1 (centres undefined) | / | ? | 20.6µM* | / | 17.0 | /
O=C(COC(=O)C1C2CC3OC(=O)C1C3C2)Nc1cccc(Cl)c1 (centres undefined) | 5.1% | -0.9% | -8.8% | 3.8% | 3.3 | -3.2%
C[C@@H]1CN([C@H](C)CO)C(=O)CCCn2cc(nn2)CO[C@H]1CN(C)C(=O)Nc1cccc(C(F)(F)F)c1 | / | 4.9% | ? | / | -12.3 | /
CCCNC(=O)C1(C)CCCN(Cc2ccc(Oc3ccccc3)cc2)C1 (centres undefined) | / | 20.6µM* | 18.4µM* | / | 0.0 | /
COc1cccc(C(C)(O)c2nc(-c3cccc4cccnc34)cs2)c1 (centres undefined) | / | ? | ? | / | 28.1 | /
CC(C)c1onc(C(=O)N2CCN(c3ccc(F)cc3)CC2)c1[N+](=O)[O-] | -0.2% | 1.9% | 8.3% | -9.9% | -5.5 | 20.6µM*
CC1(C)CCC(=O)N2CC[C@H]3C[C@H](OC(=O)Nc4ccc(Br)cc4)C[C@@H]1[C@H]32 | -1.1% | 35.5µM* | ? | ? | -8.3 | ?
CCCCNC(=O)C1(C)CCN1C(=O)c1cc(-c2cccs2)oc1C (centres undefined) | / | 1.64µM* | 3.66µM* | / | -104.2* | /
O=C(CN1CCCCCCC1)N/N=C/c1ccc([N+](=O)[O-])o1 | 8.6% | ? | ? | -2.3% | -12.0 | ?
SMILES | MCF10A rereplic | DT40 TDP1 CPT | TDP1 cell noCPT | BCR signal inh | IL-1B inflam inh | SW480 rerep
CCCNC(=O)C1(C)CCCN(Cc2cccs2)C1 (centres undefined) | / | -3.3% | -14.1% | / | 2.5 | /
COc1ccc(-c2nnn3c2nc(N2CCCC(C)C2)c2ccccc23)cc1 (centres undefined) | / | ? | 29.1µM* | / | / | /
CCCCc1c(C)nc2ccc(C)cc2c1SCCC(=O)O | 1.1% | ? | 9.2µM* | -2.5% | 1.9 | 13.3%
Cc1cc(Cl)ccc1NC(=O)/N=C1/NC(=O)CS1 | / | -26.5% | -5.0% | / | -21.3 | /
CC(=O)CSc1nsc(SCC(C)=O)c1C#N | 1.1% | 18.4µM* | 18.4µM* | 7.4% | 8.0 | -3.1%
COc1ccc(NC(=O)C(=O)c2cc(C)n(-c3ccc(C)cc3)c2C)cc1Cl | / | ? | 8.2µM* | / | / | /
Cc1ccc(-c2noc(-c3ccc(NCc4cccnc4)c([N+](=O)[O-])c3)n2)cc1 | / | ? | 5.17µM* | / | / | /
CN(C)c1oc(-c2ccccc2Cl)nc1P(=O)(c1ccccc1)c1ccccc1 | 18.4µM* | ? | ? | 7.1% | -62.3* | ?
COc1ccc(N(CC(=O)N2CCN(c3ccc(Cl)cc3)CC2)S(=O)(=O)c2c(C)noc2C)cc1 | 2.7% | ? | ? | 7.4% | ? | -3.9%
Cc1ccc(Nc2nc(Nc3ccc(C)cc3)nc(SC3=NCCS3)n2)cc1 | ? | ? | 18.4µM* | 10.1% | -7.3 | ?
COc1cc(OC)cc(-c2noc([C@@H]3O[C@H](CO)[C@@H](O)[C@H]3O)n2)c1 | / | ? | ? | / | -2.1 | /
O=C(C[n+]1cc(-c2ccccc2)n2c1CCC2)OCc1ccccc1 | -9.7% | 11.2% | -18.7% | ? | -0.6 | /
Cc1ccc(OCC(=O)Nc2ccc3nc(SCC(N)=O)sc3c2)cc1 | / | -17.4% | -23.1% | / | / | /
CC1CCCC(C)N1CCCNC(=O)c1ccc2nc(N3CCCCC3)sc2c1 (centres undefined) | 2.7% | -0.9% | -18.0% | 12.3% | -4.9 | ?

Screening data from PubChem.
